What follows are sequences tested against PCDHA4 (assay: pooled miR-30 sensor sort-seq; sequence = guide strand). Conditions: shRNA.
Also: reference of the scale not given here.

**Q.** For TTCCTCAGTTGTCTGCAGCTGA, which sensor-assay potency score (higher = more potent) is on record?
**A.** 0.537

**Q.** How did the sensor-assay potency score (higher = more potent) turn out when TTTTCTAGTAATCTCACCTTAT was run?
**A.** -0.448

**Q.** ATGTCTTTGTCGGACACGCTGA was tested. Which sensor-assay potency score (higher = more potent) did it give?
**A.** -1.17

**Q.** For TTGTGTTGCTGGGAACACCGGC, which sensor-assay potency score (higher = more potent) is on record?
**A.** -0.469

These sequences were tested against PCDHGA11 in the same assay as above. Conditions: shRNA.

**Q.** TATCTCCACTTCGTCCTCCTGG was tested. Which sensor-assay potency score (higher = more potent) did it give?
**A.** -0.661

**Q.** With TAAAACAGGAGACTTGACCATT as the sequence, how does the sensor-assay potency score (higher = more potent) read?
**A.** -0.606

**Q.** How did the sensor-assay potency score (higher = more potent) turn out when TCAATTTGTAATAATTTCCATA was run?
**A.** -0.421

**Q.** TTGTCCACCGCAACCACCTTGG was tested. Which sensor-assay potency score (higher = more potent) did it give?
**A.** -0.673

**Q.** For TAGCTCTGGACCAACTCCCTGT, which sensor-assay potency score (higher = more potent) is on record?
**A.** 0.0165

**Q.** TTTTCTGGAACACTCACGCGAT was tested. Which sensor-assay potency score (higher = more potent) did it give?
**A.** -0.577

**Q.** For TCTTGTTGCCATTGCCACCTGC, which sensor-assay potency score (higher = more potent) is on record?
**A.** -0.107

**Q.** How did the sensor-assay potency score (higher = more potent) turn out when TTGAATTTCCATCTCATAGAAT was run?
**A.** -0.931

**Q.** How did the sensor-assay potency score (higher = more potent) turn out when TTCTCCAGAATCTTGATCTTGC was run?
**A.** 0.227

**Q.** For TTTGTCCACCGCAACCACCTTG, which sensor-assay potency score (higher = more potent) is on record?
**A.** -1.17

**Q.** TATATTGTAGCTCTGGACCAAC was tested. Which sensor-assay potency score (higher = more potent) did it give?
**A.** -0.9

**Q.** TTTAGAAGAGCAATCACTGTAC was tested. Which sensor-assay potency score (higher = more potent) did it give?
**A.** 0.556

**Q.** ACAGTGATCAACATCGTCGTGG was tested. Which sensor-assay potency score (higher = more potent) did it give?
**A.** -0.0572

These sequences were tested against PCP2 in the same assay as above. Conditions: shRNA.

**Q.** Which sensor-assay potency score (higher = more potent) does the source give for TGAAGAAGCCCTCCTGGTCTGG here?
**A.** -1.06

**Q.** Which sensor-assay potency score (higher = more potent) does the source give for ATGAGGCTGTCCATCTCGGGGG here?
**A.** -1.33

**Q.** For TTGGTGGTCTGGCCCGGCCCGG, which sensor-assay potency score (higher = more potent) is on record?
**A.** -1.82

**Q.** Which sensor-assay potency score (higher = more potent) does the source give for TTTCTGTGCTCCGTCCTTGGAC here?
**A.** -1.03

**Q.** For TGTCACACGTTGGTCATCCATG, which sensor-assay potency score (higher = more potent) is on record?
**A.** -1.21

**Q.** With TGACTGTCACACGTTGGTCATC as the sequence, how does the sensor-assay potency score (higher = more potent) read?
**A.** -1.61

**Q.** How did the sensor-assay potency score (higher = more potent) turn out when TCGTTTCTGTGCTCCGTCCTTG was run?
**A.** -0.435

**Q.** With TCCATGAGGCTGTCCATCTCGG as the sequence, how does the sensor-assay potency score (higher = more potent) read?
**A.** -1.39

**Q.** Which sensor-assay potency score (higher = more potent) does the source give for TTCTGTGCTCCGTCCTTGGACC here?
**A.** -1.15

**Q.** Which sensor-assay potency score (higher = more potent) does the source give for TGAACAGCGCTGTCCCTCCATC here?
**A.** -1.32

**Q.** TTGCAGTGAACAGCGCTGTCCC was tested. Which sensor-assay potency score (higher = more potent) did it give?
**A.** -0.308

**Q.** ACACGTTGGTCATCCATGCGGC was tested. Which sensor-assay potency score (higher = more potent) did it give?
**A.** -0.873

What follows are sequences tested against PCSK5 in the same assay as above. Conditions: shRNA.

**Q.** For TTTGCTTCAACCATGTCCGTGA, which sensor-assay potency score (higher = more potent) is on record?
**A.** 0.588

**Q.** Which sensor-assay potency score (higher = more potent) does the source give for TTGTACAGTTCTTGAATCCTGG here?
**A.** -0.113

**Q.** With TTGAAAGCAATTCCGACTGTGC as the sequence, how does the sensor-assay potency score (higher = more potent) read?
**A.** -0.25

**Q.** Which sensor-assay potency score (higher = more potent) does the source give for TTCCATTGAAATGAAACTGTGG here?
**A.** -0.149

**Q.** For TTTTGCTTCAACCATGTCCGTG, which sensor-assay potency score (higher = more potent) is on record?
**A.** -0.77

**Q.** With TAGTGCAAACAGTCATTGCAGT as the sequence, how does the sensor-assay potency score (higher = more potent) read?
**A.** -0.552

**Q.** How did the sensor-assay potency score (higher = more potent) turn out when TTTGACACATTCCTAAGTCTAA was run?
**A.** -0.793

**Q.** ATAGCTGATACTACAGCTCTGC was tested. Which sensor-assay potency score (higher = more potent) did it give?
**A.** -0.314

**Q.** For TTGATTTGTCGGTCTGTGCTCT, which sensor-assay potency score (higher = more potent) is on record?
**A.** 0.6

**Q.** For TTGTCTTGATTTGTCGGTCTGT, which sensor-assay potency score (higher = more potent) is on record?
**A.** 0.944

**Q.** With TTTTGCAGGATTTGTATCCATT as the sequence, how does the sensor-assay potency score (higher = more potent) read?
**A.** -1.05

From the OligoGym collection
